# Source: the supplement of paper PMC4466140
# Molecular target: AgAbp1
# Assay: SPOT peptide array binding signal intensity (averaged, normalized) (arbitrary units (background-subtracted, floor 0; scale differs between SH3 domains)); higher = stronger binding of the SH3 domain to the peptide
# Outline: (§1)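 E. coli BL21(DE3) was used to express GST-fused SH3 domains from four yeast species, which were then purified on glutathione Sepharose. These were incubated at 10 μg/ml in TBS-based blocking buffer overnight at 4°C on cellulose membranes carrying synthetic 15-mer peptides, in which cysteines were replaced by serines. Binding signal is the replicate average of normalized, background-subtracted spot intensity, in arbitrary units that differ between domains.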
row,Binder,SPOT peptide array binding signal intensity
1,FFRRSELYLPNSSKA,2

# Molecular target: AgBbc1
# Assay: as above
# Outline: as §1
row,Binder,SPOT peptide array binding signal intensity
1,FFRRSELYLPNSSKA,3.75

# Molecular target: AgBem1-D1
# Assay: as above
# Outline: as §1
row,Binder,SPOT peptide array binding signal intensity
1,FFRRSELYLPNSSKA,31.5

# Molecular target: AgBzz1-D1
# Assay: as above
# Outline: as §1
row,Binder,SPOT peptide array binding signal intensity
1,FFRRSELYLPNSSKA,26.5

# Molecular target: AgBzz1-D2
# Assay: as above
# Outline: as §1
row,Binder,SPOT peptide array binding signal intensity
1,FFRRSELYLPNSSKA,22.5

# Molecular target: AgCyk3
# Assay: as above
# Outline: as §1
row,Binder,SPOT peptide array binding signal intensity
1,FFRRSELYLPNSSKA,≤ 0

# Molecular target: AgFus1
# Assay: as above
# Outline: as §1
row,Binder,SPOT peptide array binding signal intensity
1,FFRRSELYLPNSSKA,162

# Molecular target: AgHof1
# Assay: as above
# Outline: as §1
row,Binder,SPOT peptide array binding signal intensity
1,FFRRSELYLPNSSKA,25

# Molecular target: AgHse1
# Assay: as above
# Outline: as §1
row,Binder,SPOT peptide array binding signal intensity
1,FFRRSELYLPNSSKA,1000

# Molecular target: AgLsb1
# Assay: as above
# Outline: as §1
row,Binder,SPOT peptide array binding signal intensity
1,FFRRSELYLPNSSKA,1.75

# Molecular target: AgLsb4
# Assay: as above
# Outline: as §1
row,Binder,SPOT peptide array binding signal intensity
1,FFRRSELYLPNSSKA,47.5

# Molecular target: AgMyo5
# Assay: as above
# Outline: as §1
row,Binder,SPOT peptide array binding signal intensity
1,FFRRSELYLPNSSKA,7.25

# Molecular target: AgNbp2
# Assay: as above
# Outline: as §1
row,Binder,SPOT peptide array binding signal intensity
1,FFRRSELYLPNSSKA,11

# Molecular target: AgRvs167
# Assay: as above
# Outline: as §1
row,Binder,SPOT peptide array binding signal intensity
1,FFRRSELYLPNSSKA,1.67

# Molecular target: AgSho1
# Assay: as above
# Outline: as §1
row,Binder,SPOT peptide array binding signal intensity
1,FFRRSELYLPNSSKA,25

# Molecular target: AgSla1-D1-D2
# Assay: as above
# Outline: as §1
row,Binder,SPOT peptide array binding signal intensity
1,FFRRSELYLPNSSKA,122

# Molecular target: AgSla1-D3
# Assay: as above
# Outline: as §1
row,Binder,SPOT peptide array binding signal intensity
1,FFRRSELYLPNSSKA,5.5

# Molecular target: CaAbp1-D1
# Assay: as above
# Outline: as §1
row,Binder,SPOT peptide array binding signal intensity
1,FFRRSELYLPNSSKA,70

# Molecular target: CaAbp1-D2
# Assay: as above
# Outline: as §1
row,Binder,SPOT peptide array binding signal intensity
1,FFRRSELYLPNSSKA,51.5

# Molecular target: CaBbc1
# Assay: as above
# Outline: as §1
row,Binder,SPOT peptide array binding signal intensity
1,FFRRSELYLPNSSKA,0.25

# Molecular target: CaBem1-D1
# Assay: as above
# Outline: as §1
row,Binder,SPOT peptide array binding signal intensity
1,FFRRSELYLPNSSKA,9

# Molecular target: CaBzz1-D1
# Assay: as above
# Outline: as §1
row,Binder,SPOT peptide array binding signal intensity
1,FFRRSELYLPNSSKA,95

# Molecular target: CaBzz1-D2
# Assay: as above
# Outline: as §1
row,Binder,SPOT peptide array binding signal intensity
1,FFRRSELYLPNSSKA,32.2

# Molecular target: CaCyk3
# Assay: as above
# Outline: as §1
row,Binder,SPOT peptide array binding signal intensity
1,FFRRSELYLPNSSKA,≤ 0

# Molecular target: CaFus1
# Assay: as above
# Outline: as §1
row,Binder,SPOT peptide array binding signal intensity
1,FFRRSELYLPNSSKA,624

# Molecular target: CaHof1
# Assay: as above
# Outline: as §1
row,Binder,SPOT peptide array binding signal intensity
1,FFRRSELYLPNSSKA,≤ 0

# Molecular target: CaHse1
# Assay: as above
# Outline: as §1
row,Binder,SPOT peptide array binding signal intensity
1,FFRRSELYLPNSSKA,3

# Molecular target: CaLsb1
# Assay: as above
# Outline: as §1
row,Binder,SPOT peptide array binding signal intensity
1,FFRRSELYLPNSSKA,0.5

# Molecular target: CaLsb4
# Assay: as above
# Outline: as §1
row,Binder,SPOT peptide array binding signal intensity
1,FFRRSELYLPNSSKA,13

# Molecular target: CaMyo5
# Assay: as above
# Outline: as §1
row,Binder,SPOT peptide array binding signal intensity
1,FFRRSELYLPNSSKA,14.2

# Molecular target: CaNbp2
# Assay: as above
# Outline: as §1
row,Binder,SPOT peptide array binding signal intensity
1,FFRRSELYLPNSSKA,89

# Molecular target: CaRvs167
# Assay: as above
# Outline: as §1
row,Binder,SPOT peptide array binding signal intensity
1,FFRRSELYLPNSSKA,4.5

# Molecular target: CaRvs167-3
# Assay: as above
# Outline: as §1
row,Binder,SPOT peptide array binding signal intensity
1,FFRRSELYLPNSSKA,16.2

# Molecular target: CaSho1
# Assay: as above
# Outline: as §1
row,Binder,SPOT peptide array binding signal intensity
1,FFRRSELYLPNSSKA,318

# Molecular target: CaSla1-D1-D2
# Assay: as above
# Outline: as §1
row,Binder,SPOT peptide array binding signal intensity
1,FFRRSELYLPNSSKA,≤ 0

# Molecular target: CaSla1-D3
# Assay: as above
# Outline: as §1
row,Binder,SPOT peptide array binding signal intensity
1,FFRRSELYLPNSSKA,≤ 0

# Molecular target: ScAbp1
# Assay: as above
# Outline: as §1
row,Binder,SPOT peptide array binding signal intensity
1,FFRRSELYLPNSSKA,47

# Molecular target: ScBbc1
# Assay: as above
# Outline: as §1
row,Binder,SPOT peptide array binding signal intensity
1,FFRRSELYLPNSSKA,≤ 0

# Molecular target: ScBem1-D1
# Assay: as above
# Outline: as §1
row,Binder,SPOT peptide array binding signal intensity
1,FFRRSELYLPNSSKA,18

# Molecular target: ScBzz1-D1
# Assay: as above
# Outline: as §1
row,Binder,SPOT peptide array binding signal intensity
1,FFRRSELYLPNSSKA,11

# Molecular target: ScBzz1-D2
# Assay: as above
# Outline: as §1
row,Binder,SPOT peptide array binding signal intensity
1,FFRRSELYLPNSSKA,20

# Molecular target: ScCyk3
# Assay: as above
# Outline: as §1
row,Binder,SPOT peptide array binding signal intensity
1,FFRRSELYLPNSSKA,24

# Molecular target: ScFus1
# Assay: as above
# Outline: as §1
row,Binder,SPOT peptide array binding signal intensity
1,FFRRSELYLPNSSKA,206

# Molecular target: ScHof1
# Assay: as above
# Outline: as §1
row,Binder,SPOT peptide array binding signal intensity
1,FFRRSELYLPNSSKA,1

# Molecular target: ScHse1
# Assay: as above
# Outline: as §1
row,Binder,SPOT peptide array binding signal intensity
1,FFRRSELYLPNSSKA,1290

# Molecular target: ScLsb1
# Assay: as above
# Outline: as §1
row,Binder,SPOT peptide array binding signal intensity
1,FFRRSELYLPNSSKA,6.25

# Molecular target: ScLsb2
# Assay: as above
# Outline: as §1
row,Binder,SPOT peptide array binding signal intensity
1,FFRRSELYLPNSSKA,2

# Molecular target: ScLsb3
# Assay: as above
# Outline: as §1
row,Binder,SPOT peptide array binding signal intensity
1,FFRRSELYLPNSSKA,34.5

# Molecular target: ScLsb4
# Assay: as above
# Outline: as §1
row,Binder,SPOT peptide array binding signal intensity
1,FFRRSELYLPNSSKA,8

# Molecular target: ScMyo3
# Assay: as above
# Outline: as §1
row,Binder,SPOT peptide array binding signal intensity
1,FFRRSELYLPNSSKA,3.5

# Molecular target: ScMyo5
# Assay: as above
# Outline: as §1
row,Binder,SPOT peptide array binding signal intensity
1,FFRRSELYLPNSSKA,8.5

# Molecular target: ScNbp2
# Assay: as above
# Outline: as §1
row,Binder,SPOT peptide array binding signal intensity
1,FFRRSELYLPNSSKA,42.5

# Molecular target: ScPex13
# Assay: as above
# Outline: as §1
row,Binder,SPOT peptide array binding signal intensity
1,FFRRSELYLPNSSKA,≤ 0

# Molecular target: ScRvs167
# Assay: as above
# Outline: as §1
row,Binder,SPOT peptide array binding signal intensity
1,FFRRSELYLPNSSKA,3.17

# Molecular target: ScSho1
# Assay: as above
# Outline: as §1
row,Binder,SPOT peptide array binding signal intensity
1,FFRRSELYLPNSSKA,201

# Molecular target: ScSla1-D1-D2
# Assay: as above
# Outline: as §1
row,Binder,SPOT peptide array binding signal intensity
1,FFRRSELYLPNSSKA,12

# Molecular target: ScSla1-D3
# Assay: as above
# Outline: as §1
row,Binder,SPOT peptide array binding signal intensity
1,FFRRSELYLPNSSKA,0.5

# Molecular target: SpAbp1-D1
# Assay: as above
# Outline: as §1
row,Binder,SPOT peptide array binding signal intensity
1,FFRRSELYLPNSSKA,45

# Molecular target: SpBbc1
# Assay: as above
# Outline: as §1
row,Binder,SPOT peptide array binding signal intensity
1,FFRRSELYLPNSSKA,≤ 0

# Molecular target: SpBzz1-D1
# Assay: as above
# Outline: as §1
row,Binder,SPOT peptide array binding signal intensity
1,FFRRSELYLPNSSKA,111
